Experimental findings from PubChem BioAssay (NCATS) are described below.

Molecules are shown by their SMILES. “And” between values parts separate entries of the source, which are not always exact repeats. Equal values may be shown once. Results filed as inconclusive are left out. The source made the active and inactive calls. Calls follow the shape of the dose curve; as a rule, active = well fitted cell-killing curve with a large enough effect; inconclusive = small, poorly fitted or top-dose-only effect, or effect the other way; inactive = no such curve, though single readings can be large or run the other way.
Potency is read from the fitted curve at half-maximal effect.

The nature of this assay: qHTS of pediatric cancer cell lines to identify multiple opportunities for drug repurposing: Confirmatory screen for Saos-2 cells (AID 1347127). Also: nearly all actives have a fitted effect of over 60% in size. Conditions: Saos-2 osteosarcoma cell viability; series mostly up to 45.9 µM; activity change, negative = cytotoxic: at the top concentration. The text has this: Drug repurposing or repositioning has been offered as a strategy for drug development in oncology programs. This approach has special potential for childhood cancers and other rare or orphan diseases, where the expected return on new drug development has been a disincentive to pharmaceuticals.
In this project we exploit the poly-pharmacology of drugs to discover new indications via phenotypic screening of a panel of 19 well-characterized cell lines derived from solid tumors seen in children and adolescents. The goal is to identify approved drugs with previously unrecognized anticancer properties that has the potential to reveal new mechanisms and biological processes involved in carcinogenesis or drug resistance. We employed a titration-based paradigm (quantitative high-throughput screening or qHTS), where all compounds were tested at multiple concentrations for their effect on cell viability. Concentration-response curves (CRCs) were derived directly from the primary screen, and both potency and efficacy values were used to identify compounds with robust bioactivity profiles. We screened the NIH Chemical Genomics Center (NCGC) Pharmaceutical Collection (NPC) and Mechanism Interrogation Plate (MIPE) small molecule collections of approved and investigational compounds against these cell lines; and measured metabolically active cells after 48 hours of compound treatment as a proxy for cell viability.
Assay Submitter: Nathalia J. Martinez, National Center for Advancing Translational Sciences, National Institutes of Health, Rockville, MD, USA; email: natalia.martinez@nih.gov
[1] Shen, M et al. Quantitative high-throughput phenotypic screening of pediatric cancer cell lines identifies multiple opportunities for drug repurposing. Oncotarget 2017 Dec 19;9(4):4758-4772. PMID 29435139.
The cells were obtained from University of North Carolina (UNC), Pediatric Preclinical Testing Program (PPT), and Coriell Institute (CI).
qHTS cell viability assay:
Cells were assayed in growth media at a density of 500-1,000 cells/well. Five microliters of cells were dispensed into 1,536-well, white, solid-bottom, TC-treated plates (Greiner Bio One) using a multidrop dispenser and incubated at 37 degrees C, 5% CO2, under a humidified atmosphere for 5 hours. Twenty-three nanoliters of compounds and controls (neutral control DMSO or positive control bortezomib at final concentration of 2.3 µM) were subsequently transferred by Kalypsys pintool. For primary screens, the MIPE collection was tested at 11-point dilutions (final concentrations range from 0.78 nM to 46 µM) and the NPC collection at 8-point dilutions (final concentrations range from 0.59 nM to 46 µM). Compounds tested in follow-up screens were assayed at 11-point dilutions. Cells were incubated for 48 hours, followed by addition of 3 µL of CellTiter-Glo (Promega). After a 15 min incubation at room temperature, samples were analyzed for luminescence intensity using a ViewLux High-throughput CCD imager equipped with clear filters.
(In general: In qHTS, concentration-response curves come from the screen itself.)
As for `CN(C)c1ccc(C(=C2C=CC(=[N+](C)C)C=C2)c2ccc(N(C)C)cc2)cc1`, the Potency is 1.31 µM (active).

For `CN1CCCC(n2nc(Cc3ccc(Cl)cc3)c3ccccc3c2=O)CC1` (stereo not given), the “activity change, negative = cytotoxic” value is -27.1% (inactive).

Consider `CC(C)NCC(O)c1ccc(NS(C)(=O)=O)cc1` (stereo not given), for which the call was inactive.

As to `Cc1cccc(N(C)C(=S)Oc2ccc3ccccc3c2)c1`, the “activity change, negative = cytotoxic” value was -11.7% (inactive).

In the case of `CCC(=O)O[C@]1(C(=O)CCl)[C@@H](C)C[C@H]2[C@@H]3CCC4=CC(=O)C=C[C@]4(C)[C@@]3(F)[C@@H](O)C[C@@]21C`, the compound was called inactive.

Turning to `CC(C)(C#N)c1cc(Cn2cncn2)cc(C(C)(C)C#N)c1`, the “activity change, negative = cytotoxic” value is 12.7% (inactive).

With `COc1ccc(C(=O)CC(=O)c2ccc(C(C)(C)C)cc2)cc1`, the “activity change, negative = cytotoxic” value is 4.94% (inactive).

`NC(=O)c1cccnc1`: the “activity change, negative = cytotoxic” value was -6.31% (inactive).

Regarding `Nc1nc(N)nc(-c2cc(Cl)ccc2Cl)n1`, the “activity change, negative = cytotoxic” value was 1.83% (inactive).

`CCOC(=O)[C@H](CCc1ccccc1)N[C@H]1CS[C@H](c2cccs2)CN(CC(=O)O)C1=O`: the “activity change, negative = cytotoxic” value was 11.7% (inactive).

In the case of `COc1nc(N)nc2c1ncn2[C@@H]1O[C@H](CO)[C@@H](O)[C@@H]1O`, the “activity change, negative = cytotoxic” value was 4.09% (inactive).

As to `COC(=O)Nc1nc2ccc(S(=O)c3ccccc3)cc2[nH]1` (stereo not given), the Potency was 1.47 µM (active).

With `CC(C(=O)O)c1ccc2c(c1)CC(=O)c1ccccc1S2` (stereo not given), the “activity change, negative = cytotoxic” value was -1.61% (inactive).

Consider `CNCC[C@H](Oc1cccc2ccccc12)c1cccs1`, for which the “activity change, negative = cytotoxic” value was -6.83% (inactive).

For `COc1cc(NCc2ccc3nc(N)nc(N)c3c2C)cc(OC)c1OC`, the Potency was 10.4 µM (active).

`CC(C)(C)C(=O)OCOP(=O)(COCCn1cnc2c(N)ncnc21)OCOC(=O)C(C)(C)C`: the Potency was 14.7 µM (active).

As to `C[C@@H](CN1CC(=O)NC(=O)C1)N1CC(=O)NC(=O)C1`, the “activity change, negative = cytotoxic” value is 18.1% (inactive).

As for `COC(=O)Nc1nc2ccc(Sc3ccccc3)cc2[nH]1`, the Potency was 1.31 µM (active).

As to `CNS(=O)(=O)CCc1ccc2[nH]cc(C3CCN(C)CC3)c2c1`, the call was inactive.

Turning to `Cn1nnc2c(C(N)=O)ncn2c1=O`, the result was inactive.

As to `Nc1nc(N)c2nc(CNc3ccc(C(=O)NC(CCC(=O)O)C(=O)O)cc3)cnc2n1` (stereo not given), the “activity change, negative = cytotoxic” value is 12.9% (inactive).

`CCc1c2c(nc3ccc(OC(=O)N4CCC(N5CCCCC5)CC4)cc13)-c1cc3c(c(=O)n1C2)COC(=O)[C@]3(O)CC`: the Potency was 1.85 µM (active).

On to `CC(C)C[C@H](NC(=O)[C@H](CCc1ccccc1)NC(=O)CN1CCOCC1)C(=O)N[C@@H](Cc1ccccc1)C(=O)N[C@@H](CC(C)C)C(=O)[C@@]1(C)CO1`, for which the Potency is 0.117 µM (active).

For the compound `Nc1nc(=S)c2[nH]cnc2[nH]1`, the Potency was 7.37 µM (active) and 2.93 µM (active).

With `CCCCOc1ccc(CC(=O)NO)cc1`, the “activity change, negative = cytotoxic” value is -6.21% (inactive).

Turning to `Nc1nc(F)nc2c1ncn2[C@@H]1O[C@H](CO)[C@@H](O)[C@@H]1O`, the Potency was 928 nM (active) and 1.17 µM (active).

For `S=P(N1CC1)(N1CC1)N1CC1`, the “activity change, negative = cytotoxic” value was -11.4% (inactive).

For the compound `CNC(=O)c1cc(Oc2ccc(NC(=O)Nc3ccc(Cl)c(C(F)(F)F)c3)cc2)ccn1`, the “activity change, negative = cytotoxic” value is -22.7% (inactive).

As for `CNNCc1ccc(C(=O)NC(C)C)cc1`, the “activity change, negative = cytotoxic” value is 4.9% (inactive).

With `COc1cc2c(Nc3ccc(Br)cc3F)ncnc2cc1OCC1CCN(C)CC1`, the “activity change, negative = cytotoxic” value is 11.1% (inactive).

Turning to `CC1CC2C3CCC4=CC(=O)C=C[C@]4(C)[C@@]3(F)[C@@H](O)C[C@]2(C)[C@@]1(O)C(=O)CO` (stereo not given in full), the “activity change, negative = cytotoxic” value was 1.11% (inactive).

In the case of `COc1cc([C@@H]2c3cc4c(cc3[C@H](O)[C@H]3COC(=O)[C@H]23)OCO4)cc(OC)c1OC`, the Potency was 0.0414 µM (active).

In the case of `CCOC(=O)c1ccc(C#Cc2ccc3c(c2)C(C)(C)CCS3)nc1`, the “activity change, negative = cytotoxic” value was -2.73% (inactive).

`C[C@@H]1C[C@H]2[C@@H]3CCC4=CC(=O)C=C[C@]4(C)[C@@]3(Cl)[C@@H](O)C[C@]2(C)[C@@]1(OC(=O)c1ccco1)C(=O)CCl`: the Potency is 4.14 µM (active).

With `CCC(=O)O[C@]1(C(=O)SCF)[C@H](C)C[C@H]2[C@@H]3C[C@H](F)C4=CC(=O)C=C[C@]4(C)[C@@]3(F)[C@@H](O)C[C@@]21C`, the “activity change, negative = cytotoxic” value is -12.2% (inactive).
